High-throughput results (PubChem BioAssay)
Pf Dd2 inh = P. falciparum Dd2 growth inhibitors, primary screen, SYBR Green fluorescence, single dose replicates | 72 h; active compounds read low | activity change, % at 10 µM | 2.3% of 94,000 active | AID 1159554, 2015; in the data active = activity change below about -80%
C diff growth = C. difficile growth inhibitors, primary screen, HTS. growth activity, negative = inhibition, % at 16 µg/mL (by protocol). 0.25% of 86,000 active. Clostridium difficile clinical isolate growth, OD600, 24 h; active compounds read low;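 active = mean growth activity at or below -80% and every replicate also at or below -80%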;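 also: 0% = DMSO wells and -100% = levofloxacin 16 µg/mL wells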
The depositor's hits bear a star. The list is not random: actives were taken first. Their share in the collection is about 2.4%.

What do the screens show for `COc1cccc(S(=O)(=O)N[C@@H]2CC[C@@H](CC(=O)NCc3ccc(Cl)cc3)O[C@H]2CO)c1`?
Pf Dd2 inh: -3; C diff growth: -2

What do the screens show for `C[C@H](CO)N1C[C@H](C)[C@H](CN(C)C(=O)Nc2cccc3ccccc23)OCCCC[C@H](C)Oc2ccc(NC(=O)NC3CCCCC3)cc2C1=O`?
Pf Dd2 inh: -47; C diff growth: -8

What do the screens show for `C[C@H]1CN([C@@H](C)CO)C(=O)c2cccc(NC(=O)CCCCCC(=O)Nc3ccccc3N)c2O[C@@H]1CN(C)S(=O)(=O)c1ccccc1`?
Pf Dd2 inh: -35; C diff growth: -2

Results for CC(=O)N(C)C[C@H]1Oc2ncc(C#Cc3ccccn3)cc2C(=O)N([C@@H](C)CO)C[C@H]1C ?
Pf Dd2 inh: 30; C diff growth: 3

Results for C[C@H]1CN([C@@H](C)CO)C(=O)c2cccc(NC(=O)c3nc4ccccc4s3)c2O[C@H]1CN(C)Cc1ccccc1 ?
Pf Dd2 inh: -22; C diff growth: 2

What do the screens show for `C[C@H](CO)N1C[C@H](C)[C@@H](CN(C)S(=O)(=O)c2ccccc2)Oc2ccc(NC(=O)Cc3cn(C)c4ccccc34)cc2C1=O`?
Pf Dd2 inh: -87*; C diff growth: -1

What do the screens show for `COc1ccc2c3c(n(C)c2c1)[C@@H](CO)N(C(C)=O)CC31CCN(C(=O)Nc2ccc(F)cc2)CC1`?
Pf Dd2 inh: -83*; C diff growth: -1

What do the screens show for `C[C@@H]1CN([C@@H](C)CO)C(=O)c2cc(NC(=O)Nc3cccc4ccccc34)ccc2O[C@@H](C)CCCCO[C@H]1CN(C)CC1CC1`?
Pf Dd2 inh: -66; C diff growth: 9

How did CCC(=O)N[C@@H]1C=C[C@H](CC(=O)NCCN2CCCCC2)O[C@@H]1CO do in these assays?
Pf Dd2 inh: 42; C diff growth: -1

How did COc1ccc(C#Cc2ccc([C@@H]3[C@H](CO)N4CCCCN(C(=O)Nc5ccc(F)cc5)C[C@@H]34)cc2)cc1 do in these assays?
Pf Dd2 inh: -67; C diff growth: -93*

How did C[C@@H]1CN([C@@H](C)CO)C(=O)CCCn2cc(nn2)CO[C@@H]1CN(C)C(=O)Nc1ccnc(N2CCOCC2)c1 do in these assays?
Pf Dd2 inh: 26

What do the screens show for `Cc1noc(C)c1NC(=O)Nc1ccc2c(c1)C(=O)N([C@H](C)CO)C[C@@H](C)[C@@H](CN(C)Cc1ccc(C(=O)O)cc1)O2`?
Pf Dd2 inh: 18

What do the screens show for `Cc1ccc(S(=O)(=O)N(C)C[C@@H]2Oc3cc(C#Cc4ccncc4)ccc3S(=O)(=O)N([C@@H](C)CO)C[C@@H]2C)cc1`?
Pf Dd2 inh: -85*; C diff growth: 3

Results for C[C@H]1CCCCO[C@H](CN(C)C)[C@@H](C)CN([C@@H](C)CO)C(=O)c2cc(NC(=O)Nc3cccc4ccccc34)ccc2O1 ?
Pf Dd2 inh: -59; C diff growth: -2

What do the screens show for `COc1ccc(S(=O)(=O)N(C)C[C@@H]2OCCCC[C@H](C)Oc3ccc(NC(=O)Nc4ccccc4)cc3C(=O)N([C@@H](C)CO)C[C@@H]2C)cc1`?
Pf Dd2 inh: -86*; C diff growth: 4

Results for COc1ccc(S(=O)(=O)N(C)C[C@@H]2Oc3c(NC(=O)Nc4ccccc4)cccc3C(=O)N([C@H](C)CO)C[C@@H]2C)cc1 ?
Pf Dd2 inh: -8

Results for CC(C)NC(=O)N(C)C[C@H]1Oc2c(NC(=O)c3nc4ccccc4s3)cccc2C(=O)N([C@@H](C)CO)C[C@@H]1C ?
Pf Dd2 inh: -34; C diff growth: -1

What do the screens show for `C[C@@H]1CN([C@H](C)CO)S(=O)(=O)c2ccc(C#Cc3ccccc3)cc2O[C@H]1CN(C)S(=O)(=O)c1cn(C)cn1`?
Pf Dd2 inh: -86*; C diff growth: -4

What do the screens show for `C[C@@H]1CCCCO[C@@H](CN(C)Cc2ccc(Cl)c(Cl)c2)[C@@H](C)CN([C@H](C)CO)C(=O)c2cc(NC(=O)Nc3ccc4c(c3)OCO4)ccc2O1`?
Pf Dd2 inh: 39; C diff growth: -3

Results for C[C@@H]1CN([C@H](C)CO)S(=O)(=O)c2ccc(/C=C/c3ccccc3)cc2O[C@H]1CN(C)Cc1cccnc1 ?
Pf Dd2 inh: -86*; C diff growth: 0

How did C[C@@H]1CCCCO[C@@H](CN(C)Cc2ccc3c(c2)OCO3)[C@@H](C)CN([C@@H](C)CO)C(=O)c2cc(N(C)C)ccc2O1 do in these assays?
Pf Dd2 inh: -60; C diff growth: 15

Results for CCCNC(=O)N1CC2(CCN(S(=O)(=O)CC)CC2)c2c(n(C)c3cc(OC)ccc23)[C@H]1CO ?
Pf Dd2 inh: -12; C diff growth: 6

Results for C[C@H](CO)N1C[C@H](C)[C@@H](CN(C)Cc2ccc(Cl)c(Cl)c2)Oc2ccc(NC(=O)Nc3ccccc3)cc2CC1=O ?
Pf Dd2 inh: -31; C diff growth: 10

How did C[C@H](CO)N1C[C@H](C)[C@@H](CN(C)C(=O)CCCN(C)C)OCCCC[C@H](C)Oc2ccc(NC(=O)Cc3ccccc3)cc2C1=O do in these assays?
Pf Dd2 inh: 53; C diff growth: -4

Results for C[C@@H]1CN([C@@H](C)CO)C(=O)c2cccc(NC(=O)C3CCCCC3)c2O[C@H]1CN(C)Cc1ccc(C(=O)Nc2ccccc2N)cc1 ?
Pf Dd2 inh: -87*; C diff growth: 1

What do the screens show for `COc1cccc(NC(=O)N[C@@H]2C=C[C@@H](CC(=O)Nc3ccc(-c4ccccc4)cc3)O[C@H]2CO)c1`?
Pf Dd2 inh: -13; C diff growth: -6

Results for O=C(c1ccccn1)N1CC(=O)N2[C@H](CO)[C@@H](c3ccc(C#Cc4ccccc4)cc3)[C@H]2C1 ?
Pf Dd2 inh: -8; C diff growth: -7

Results for N#Cc1cccc(-c2ccc3c(c2)[C@H]2[C@H](CCN2Cc2ccncc2)[C@@H](CO)N3)c1 ?
Pf Dd2 inh: -89*; C diff growth: -5

How did COCC(=O)Nc1ccc2c(c1)OC[C@@H](C)N(C(=O)c1ccccc1)C[C@@H](C)[C@H](OC)CN(C)C2=O do in these assays?
Pf Dd2 inh: 22

How did CCCN(C)C[C@H]1OCCCC[C@H](C)Oc2ccc(NC(=O)c3ccncc3)cc2C(=O)N([C@H](C)CO)C[C@H]1C do in these assays?
Pf Dd2 inh: -86*; C diff growth: 0

Results for Cc1ccc(S(=O)(=O)N(C)C[C@H]2Oc3cc(C#Cc4ccncc4)ccc3S(=O)(=O)N([C@H](C)CO)C[C@H]2C)cc1 ?
Pf Dd2 inh: -77; C diff growth: 1

What do the screens show for `C[C@H](CO)N1C[C@H](C)[C@H](CN(C)Cc2ccccn2)Oc2ncc(-c3ccccc3)cc2C1=O`?
Pf Dd2 inh: -4; C diff growth: 7

What do the screens show for `CCCNC(=O)N1[C@H](CO)[C@H](c2ccc(-c3ccc(C#N)cc3)cc2)[C@@H]1CNC`?
Pf Dd2 inh: -84*; C diff growth: -4

How did COc1ccc(NC(=O)N[C@H]2C=C[C@H](CC(=O)NC3CCCCC3)O[C@@H]2CO)cc1 do in these assays?
Pf Dd2 inh: -3

Results for C[C@H]1CN([C@@H](C)CO)C(=O)c2cc(NC(=O)CCCN(C)C)ccc2O[C@@H]1CN(C)C(=O)Nc1ccccc1 ?
Pf Dd2 inh: 19; C diff growth: 3

Results for CC=Cc1ccc2n(c1=O)C[C@H]1[C@H](CO)[C@@H](C(=O)NCc3ccccc3)[C@@H]2N1Cc1ccccc1OC (mixture of isomers) ?
Pf Dd2 inh: 1; C diff growth: -1

Results for O=C(C[C@@H]1C=C[C@@H](NC(=O)C2CCC2)[C@@H](CO)O1)NC1CCC1 ?
Pf Dd2 inh: -4; C diff growth: 1

What do the screens show for `COc1cccc(CN2C[C@@H]3N[C@H](C2)C3c2ccc(-c3cccc(C#N)c3)cc2)c1` (stereo partly drawn)?
Pf Dd2 inh: inconclusive; C diff growth: 43

What do the screens show for `CC(C)N(C[C@H]1[C@H](c2ccccc2)[C@@H](CO)N1S(C)(=O)=O)C(=O)CN(C)C`?
Pf Dd2 inh: 15; C diff growth: -1
